# Source: PubChem BioAssay
# Luc counter: Counterscreen for Luciferase (Kinase-Glo TM) Inhibition; Luciferin 4-monooxygenase (Photuris pensylvanica), Q27757; Kinase-Glo luciferase, ATP luminescence, 8 min; Potency, µM (titrated, usually from 38.3 µM), for inactives: at the highest dose activity change, negative = inhibition, usual class: inhibitors; 0.28% of 200,000 active; further: nearly all actives have a fitted effect of over 60% in size
#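 Kinase-Glo luciferase light output from ATP and luciferin was measured with 10 uM ATP, within the enzyme's linear range. Buffer: 50 mM imidazole pH 7.2, 50 mM KCl, 7 mM MgCl2, 0.01% Tween 20, 0.05% BSA; luminescence read after 8 min at ambient temperature.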
# VP16 counter: VP16 counterscreen qHTS for inhibitors of ROR gamma transcriptional activity. Potency, µM (top dose mostly 53.6 µM), without a hit: at the top dose activity, negative = inhibition, actives largely listed as inhibitors. Drosophila S2 Gal4-VP16 UAS-luciferase, luminescence, 20 h. 3.5% of 310,000 active;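 further: Gal4-VP16 expression switched on by copper sulfate through the metallothionein promoter; nearly all actives have a fitted effect of over 50% in size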
# RORg inh: qHTS for inhibitors of ROR gamma transcriptional activity | Nuclear receptor ROR-gamma (Mus musculus), P51450 | Drosophila S2 Gal4-RORgamma UAS-luciferase reporter, 20 h | Potency, µM (series often up to 53.6 µM), for the others: at the highest dose activity change, negative = inhibition, hits mostly inhibitors | 5.4% of 310,000 active | AID 2551, 2010; further: nearly all actives have a fitted effect of over 60% in size
# Target sequence (P51450 whole entry, looked up, the tested form may be a part): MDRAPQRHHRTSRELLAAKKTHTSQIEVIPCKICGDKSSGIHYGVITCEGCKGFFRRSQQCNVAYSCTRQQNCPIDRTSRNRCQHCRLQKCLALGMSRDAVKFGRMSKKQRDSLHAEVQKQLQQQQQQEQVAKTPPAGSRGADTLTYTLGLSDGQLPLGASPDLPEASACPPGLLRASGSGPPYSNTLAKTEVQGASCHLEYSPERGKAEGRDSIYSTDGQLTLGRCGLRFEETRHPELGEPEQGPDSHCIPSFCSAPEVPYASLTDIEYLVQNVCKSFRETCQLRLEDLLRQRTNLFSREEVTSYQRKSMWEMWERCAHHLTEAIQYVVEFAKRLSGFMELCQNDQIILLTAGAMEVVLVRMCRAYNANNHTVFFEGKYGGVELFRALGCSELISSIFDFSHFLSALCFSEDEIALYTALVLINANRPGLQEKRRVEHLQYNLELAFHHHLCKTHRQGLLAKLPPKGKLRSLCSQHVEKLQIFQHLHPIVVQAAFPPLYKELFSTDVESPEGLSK
#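 Drosophila Schneider cells stably carrying a metallothionein-driven Gal4 DBD–ROR gamma fusion and a UAS-Photinus luciferase reporter were exposed to compound for 1 hr, then induced with copper sulfate (700 uM final) for 20 hr at ambient temperature before luminescence reading.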
# An asterisk follows results filed as active; u = inconclusive; x = not tested or not shown; [ ] = dose if it differs, or a comment. A selection: hits, their analogues and other compounds. The true share with any hit is near 6.2%. The call rests on the fitted dose curve; in most records, active means well fitted curve in the direction sought with a large enough effect; inconclusive means small, poorly fitted or top-dose-only effect, or another doubt; inactive means no such curve, though single readings can be large; an effect the other way counts as inactive or inconclusive. On the % scale 0 is the no-effect control and ±100 the full control effect; potency means the concentration at half of the fitted maximal effect.
SMILES,Luc counter,VP16 counter,RORg inh
O=c1c2c([nH]c3ccccc13)CCCCCC2,-2%,-14%,26%
Cc1cc(C)c2c(-c3ccc(-c4ccc(C(F)(F)F)cc4)cc3)cc(=O)oc2c1,4%[39.9 µM],-6%,31%
O=C(/C=C/c1ccco1)Oc1cccc2cccnc12,x,4.5µM*,1.4µM*
O=C1NC2(CCCCCC2)N=C1c1ccc(F)cc1,6%,-9%,34%
CCN(CC)c1ccc(S(=O)(=O)N2CCOCC2)cc1NC(=O)CN1CCc2ccccc2C1,0%,-17%[10 µM],3.2µM*
CC1=CC2CC1C1C(=O)N(c3ccc(S(=O)(=O)Nc4nc(C)cc(C)n4)cc3)C(=O)C21 (configuration not stated),2%,-4%,2%[10 µM]
Fc1ccc(-c2nnc(-c3ccc(F)cc3)o2)cc1,x,u,1%
CCN(c1ccccc1)S(=O)(=O)c1ccc(NC(=S)NC(=O)c2cccs2)cc1,-6%,7.1µM*,3.2µM*
CN(CC(=O)Nc1ccc(F)cc1)C(=O)COc1ccc([N+](=O)[O-])cc1Cl,0%,5%,22%
C=C1CCC(=O)C(C)CCC2C1CC2(C)C (configuration not stated),0%,6%,-18%
O=C(Nc1ccccn1)c1ccc2c(c1)OCCO2,u,2%,10µM*
CCc1ccccc1NC(=S)NCc1ccc2c(c1)OCO2,-9%,11µM*,6.3µM*
COc1cc2[nH]c(=S)n(Cc3ccccc3)c(=O)c2cc1OC,3%,5µM*,3.2µM*
Cc1ccc(C)c(N2CN(Cc3ccco3)CNC2=S)c1,1%,10µM*,6.3µM*
C/C(=N/NC(=O)c1cc(-c2ccc(Cl)s2)[nH]n1)c1ccco1,x,-6%,31%
Clc1ccc(Cl)c(Nc2ccnc(SCc3ccccc3)n2)c1,-3%[7.66 µM],x,x
O=C(C[n+]1cc(-c2ccccc2)n2c1CCCCC2)c1ccc(Cl)cc1,-1%,u,28%
O=C(/C=C\c1ccco1)Oc1cccc2cccnc12,0%,4.5µM*,1.4µM*
Cc1cc(C)c2sc(NC(=O)c3ccc([N+](=O)[O-])o3)nc2c1,x,10µM*,5µM*
Cc1cc(C)n(-c2ccc(C(=O)OC(C)C)cc2)n1,0%,4%,0%
O=C(NCc1ccccc1Cl)c1ccc2nc[nH]c2c1,-2%,-2%,-2%
CN(C)c1ccc(/C=N/NC(=O)C(=O)/C=C2\NC3(CCCC3)Cc3ccccc32)cc1,-6%,-11%,44%
O=c1c2ccccc2c(C=NCc2ccccn2)c(O)n1-c1ccccc1Cl,0%,u,11µM*
O=C(c1ccc(F)cc1)c1cc2ccc(O)cc2oc1=O,x,-3%,-11%
CCOc1cc(NC(=O)C2CCCCC2)c(OCC)cc1NC(=O)c1ccco1,3%,-6%,19%
SMILES,Luc counter,VP16 counter,RORg inh
CCOc1ccc2nc(SC3CC(=O)N(c4ccc(OC)cc4)C3=O)sc2c1 (configuration not stated),-2%,u,16µM*
COc1ccc(CCN2C(=NC(=O)C(C)C)SC3CS(=O)(=O)CC32)cc1 (configuration not stated),x,-5%,-13%
O=C(Nc1ccc2c(c1)OCCO2)c1c(F)c(F)c(F)c(F)c1F,-6%,28%,8%
O=C(NC(=S)Nc1ccc(CN2CCOCC2)cc1)c1ccc([N+](=O)[O-])cc1Cl,-6%,u,7.9µM*
NS(=O)(=O)c1ccc(CCn2c(=S)[nH]c3ccccc3c2=O)cc1,x,2%,u
CCC(C)(C)c1ccc(OCCCC[n+]2ccc(C)cc2)c(C(C)(C)CC)c1,-3%,u,u
CCn1c(NC(=O)C2CCCCC2)nc2ccccc21,-4%,0.89µM*,0.35µM*
Cc1ccc(C(=O)N/N=C\c2cc3c(cc2Br)OCO3)s1,9%,-24%,-35%
COc1ccc(/C=C2\SC(=S)N(CCC(=O)NCCCn3ccnc3)C2=O)cc1,x,9%,7%
COc1cc(OC)c(C2CC(=O)N3CN(C)CSC3=C2C#N)cc1OC (configuration not stated),-2%,4%,-21%
O=C(Nc1ncc(Cc2ccccc2Cl)s1)c1ccc([N+](=O)[O-])cc1,0%,2.8µM*,2µM*
Oc1cc2c(cc1CN1CCN(c3ncccn3)CC1)OCO2,x,-5%,-11%
CCn1c(O)c(N=NC(=O)CNc2cccc(C)c2)c2ccccc21,0%,-9%,14%
COc1cc(C)c(Cl)cc1S(=O)(=O)N(C)C,3%,-23%,16%
CCOC(=O)c1c(NC(=S)Nc2ccc(Cl)cc2)sc2c1CCN(C)C2,-1%,-12%,2%
Cc1ccc(NS(=O)(=O)c2cccc(C(=O)Nc3c(C)n(C)n(-c4ccccc4)c3=O)c2)cc1,x,10%,15%
O=c1c(O)c(-c2cc(O)c(O)c(O)c2)oc2cc(O)ccc12,x,-16%,-29%
C=C(C)CNC(=S)N/N=C(\C)c1cccc(NC(C)=O)c1,1%,u,10µM*
CC1(C)OC(=O)C(=NNc2ccc(Br)cc2)C(=O)O1,5%,-2%,u
Cc1cccc(N/C=C/C(=O)c2ccc(Cl)cc2)c1,x,u,3.2µM*
CCc1ccc(CNC(=O)C2CCN(S(=O)(=O)N3CCC4(CC3)OCCO4)CC2)cc1,0%,13%,26%
CC(C)C(=O)Nc1ccc(C(=O)NNC(=S)NC(=O)c2ccccc2[N+](=O)[O-])cc1,6%,-2%,-3%
O=C(NC1=NCCS1)c1ccncc1,1%,5%,-14%
C[C@@H]1OC(OC2CC[C@@]3(C)C(CC[C@@]4(C)C3CC=C3C5CC(C)(C)CC[C@]5(C(=O)OC5OCC(O)[C@@H](O)[C@@H]5OC5O[C@@H](C)[C@H](O[C@H]6OC(CO)C(O)C(O)C6O)C(O)C5O)C(O)C[C@@]34C)C2(C)C)C(O)C(O)[C@H]1OC1OCC(O)C(O)[C@H]1O (some centres not stated),1%,u,-20%
ClC(Cl)(c1nnnn1-c1ccccc1)c1nnnn1-c1ccccc1,1%,5µM*,10µM*
SMILES,Luc counter,VP16 counter,RORg inh
N#Cc1ccsc1NC(=O)CCc1ccccc1,-15%,u,u
Cc1ccc(NC(=O)CCSc2nnc(C)s2)cc1,0%,1%,-3%
CCOC(=O)C1=C(C)N(c2ccccc2)C(=O)/C1=C\c1ccc(O)c(OC)c1,x,-8%,-15%
CCC(C)NC(=O)NC(=O)CSc1nnc(-c2ccccc2F)n1C1CC1 (configuration not stated),x,-8%,-25%
CCc1ccc(C2CC(c3ccccc3)Nc3nc(N)nn32)cc1 (configuration not stated),x,-12%,-15%
O=C1CCCC(=O)N1c1ccc(O)cc1,1%,4%,2%
O=C(Nc1ccccc1)N1CCCC2(CCN(C(=O)c3ccco3)CC2)C1,-8%,-1%,40%
COc1ccc(N2CCN(C(=S)Nc3cccc(C)c3)CC2)cc1,-4%,-2%,u
C=C1C(=O)O[C@@H]2C[C@@H](C)[C@@H]3C=CC(=O)[C@@]3(C)[C@@H](OC(C)=O)[C@H]12,x,1.3µM*,1.3µM*
CCCN1C(=O)S/C(=C\c2ccc(N3CCOCC3)o2)C1=O,9%,4.5µM*,5.6µM*
CC(C)N1C(=O)S/C(=C\c2ccc(-c3ccc(Cl)c(C(=O)O)c3)o2)C1=O,x,2.5µM*,u
COc1cc(NC(=O)Cn2cnc(S(=O)(=O)N3CCOCC3)c2)cc(OC)c1OC,x,5%,-3%
